CHO-K1 Ca antag – M1 antagonist counterscreen hit in parental CHO-K1 cells | ATP-induced calcium, Fluo-8 fluorescence | inhibition, % at 3 µM | 360,000 compounds, 0.6% hits;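 active = inhibition above a per-plate cutoff, the plate's mean sample inhibition plus 3 SD, cut at about 24% in these data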
M1 antag – antagonists of human M1 muscarinic receptor. inhibition, % at 3 µM. 360,000 compounds, 1.3% hits. AID 588852. CHO-K1 hM1, Fluo-8 calcium fluorescence, ACh EC80 antagonist;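 active = percent inhibition above its own plate's cutoff, namely the mean of that plate's compound wells plus 3 SD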;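 also: peak over basal fluorescence ratio during 140 s after agonist addition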
Target sequence (P11229 whole entry, looked up): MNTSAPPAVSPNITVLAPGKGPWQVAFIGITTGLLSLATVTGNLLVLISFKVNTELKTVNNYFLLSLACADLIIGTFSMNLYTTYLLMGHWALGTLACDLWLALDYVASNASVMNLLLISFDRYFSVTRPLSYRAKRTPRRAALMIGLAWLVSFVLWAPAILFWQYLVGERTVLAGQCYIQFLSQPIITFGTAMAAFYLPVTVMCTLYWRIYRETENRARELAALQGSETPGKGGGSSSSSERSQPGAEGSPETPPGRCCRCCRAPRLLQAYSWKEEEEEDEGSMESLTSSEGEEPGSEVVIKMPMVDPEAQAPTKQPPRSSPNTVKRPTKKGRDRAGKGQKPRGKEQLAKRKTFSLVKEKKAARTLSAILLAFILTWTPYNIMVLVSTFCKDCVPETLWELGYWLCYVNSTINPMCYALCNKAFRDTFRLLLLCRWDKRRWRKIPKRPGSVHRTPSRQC
CHO-K1 Ca ag – counter-screen for M1 agonists: effect in parental CHO-K1 cells. activation, % at 3 µM. AID 602248. Fluo-8 calcium fluorescence; scaled to maximal ATP response, vehicle zero. 360,000 compounds, 0.48% hits; in the data active = activation above about 15%;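 also: untransfected CHO-K1 host cells lacking M1 receptor as counterscreen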
M1 ag – agonists of human M1 muscarinic receptor; 360,000 compounds, 0.33% hits; CHO-K1 hM1, Fluo-8 calcium fluorescence, agonist mode; 0% DMSO, 100% acetylcholine EC100; activation, % at 3 µM; P11229;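 active = activation above the run's mean compound activation plus 3 SD, cut at about 16% in these data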;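 also: peak over basal fluorescence ratio within a 140 s kinetic read after compound addition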
CHO-K1 Ca PAM – counter-screen for M1 PAMs: effect in parental CHO-K1 cells | ATP EC20, Fluo-8 calcium fluorescence; 0% at ATP EC20, 100% at ATP max | activation, % at 3 µM | 360,000 compounds, 0.02% hits;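 active = activation above the run cutoff, the mean activation of all test compounds plus 3 SD, cut at about 40% in these data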;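 also: peak over basal fluorescence ratio in a 140 s read after ATP addition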
CHRM1 PAM – positive allosteric modulators of human M1 muscarinic receptor. activation, % at 3 µM. AID 588819. CHO-K1 hM1, Fluo-8 calcium fluorescence, ACh EC20; 0% = ACh EC20, 100% = maximal ACh. P11229. 360,000 compounds, 0.088% hits; in the data active = activation above about 19%, passing the limit was not always enough
Hits are given with their value; 0 = inactive; - = no result given. Rows were chosen to be rich in hits. Some 2.3% of all compounds tested hit in one or more screens of this group.

SMILES	CHO-K1 Ca antag	M1 antag	CHO-K1 Ca ag	M1 ag	CHO-K1 Ca PAM	CHRM1 PAM
Cc1cc(/C=N/n2cnnc2)c(C)n1-c1ccc(OCc2ccc(Cl)cc2Cl)cc1	42.6	0	0	0	0	0
C=CCc1cc(Cl)ccc1OCCCNC(C)C	0	0	0	0	0	0
Cc1ccc(NC(=O)COc2ccc(N(C)C(=O)C(C)(C)C)cc2)cc1S(=O)(=O)N1CCCCC1	28.9	52.9	15.6	0	0	0
CCC(C)NCCCOc1cc(Cl)ccc1Cl (stereo not drawn)	0	33	0	0	0	0
Cc1ccc(C(=O)N(Cc2ccccc2)C(C)(C)C)cc1C	0	51.4	0	0	0	0
N#Cc1cnn(CC2CCCCC2)c1N	30.2	0	0	0	0	0
COc1ccc(N2CCN(C(=O)C3CCCN3S(=O)(=O)c3cccc4nsnc34)CC2)cc1 (stereo not drawn)	0	0	0	0	0	0
Cc1cc(C)nc(N/N=C/c2cn[nH]c2-c2ccc(F)cc2)n1	0	0	18.2	0	0	0
O=C(Cc1ccc(Cl)cc1)Nc1ccncc1	0	0	0	0	0	0
CCN(CC)C(=O)C1=C(C)N(Cc2ccc(F)cc2)C(=O)C(CC(=O)NCCCCc2ccccc2)C1 (stereo not drawn)	0	0	0	0	0	0
CCCC[n+]1ccn(-c2nc3ccccc3nc2[N-]S(=O)(=O)c2ccccc2)c1	0	0	0	19	0	0
O=C(Nc1ccc2c(c1)OCCO2)C1c2ccccc2OCC(=O)N1Cc1cccnc1 (stereo not drawn)	0	-	0	-	0	-
CC1CCC(C(C)C)C(OC(=O)CSc2nnc(N)s2)C1 (stereo not drawn)	0	0	0	0	0	0
O=C(Nc1ccc(Cl)c(Cl)c1)c1ccc(Cl)c(Cl)c1	0	37	0	0	0	0
O=C(NN1C(=O)NC2(CCCCC2)C1=O)c1cc2cc(Cl)ccc2o1	0	0	0	0	0	0
CCOC(=O)C1CCN(Cc2ccc(OCc3ccccc3)cc2)CC1	0	49	0	0	0	0
Cc1ccc(NNC(=O)Nc2ccc(Cl)cc2)nn1	0	0	0	0	0	0
CC1CCN(CCc2nc3cc(NC(=O)NC4CCCCC4)ccc3n2C)CC1	0	36	0	0	0	0
OC1(CNCc2cn[nH]c2-c2cc3ccccc3o2)CCCCC1	0	0	0	0	0	0
N#C/C(=C\c1ccc(N2CCCCC2)o1)C(=O)Nc1cccc(Br)c1	58	66	54	68	0	0
Cc1cc(C)n(-c2ccc(F)cc2CN2CCN(Cc3ccccc3)C(CCO)C2)n1 (stereo not drawn)	0	39.5	0	0	0	0
Cc1ccc(Sc2nc3ccc(C)cn3c(=O)c2/C=N/O)cc1	0	0	0	0	0	0
Cc1cc2c(N=NC(=O)C3CC3c3ccccc3)c(O)[nH]c2cc1Br (stereo not drawn)	0	0	0	0	0	0
CC1CCC2(CC1)OCC1(CCC3(COC4(CCC(C)CC4)OC3)C1=O)CO2 (stereo not drawn)	0	0	0	0	0	0
COc1ccccc1NC(=O)C(=O)N1CCCC1	0	0	16	0	0	0
SMILES	CHO-K1 Ca antag	M1 antag	CHO-K1 Ca ag	M1 ag	CHO-K1 Ca PAM	CHRM1 PAM
O=C1NC(=O)C(c2ccccc2)(C2CCCC2)N1 (stereo not drawn)	0	0	0	0	0	0
Cc1ccc(NC(=O)CCCCCC2NC(=O)NC2C)cc1 (stereo not drawn)	0	0	0	0	0	0
Cc1cc(C)n(C(N)=NC(=O)c2ccccc2)n1	0	0	0	0	0	0
COC(=O)[C@]1(CC(C)C)N[C@H](c2ccc(-c3ccc(C(C)=O)cc3)cc2)[C@@H]2C(=O)N(C)C(=O)[C@@H]21	0	0	0	0	0	30
O=C(CN1C(=O)CSc2ccc(S(=O)(=O)N3CCOCC3)cc21)NCCCN1CCOCC1	0	0	0	0	0	0
COc1ccccc1C1CC(c2cccc(NS(C)(=O)=O)c2)=NN1S(=O)(=O)c1ccccc1 (stereo not drawn)	0	0	0	0	0	0
Cc1ccc(-n2nc(C)c3c2OC(N)=C(C#N)C3c2ccc(C)o2)cc1 (stereo not drawn)	0	0	0	0	0	0
COc1cccc(-c2cnc3c(NC=O)cc(-c4ccc(N(C)C)cc4)cn23)c1	25	0	0	0	0	0
COc1ccc(-c2nc3c(c(SCC(=O)N4CCOCC4)n2)COC(C)(C)C3)cc1	30	0	0	0	0	0
CN(C)c1ccc(-c2cc(NC=O)c3ncc(-c4ccc(F)c(Cl)c4)n3c2)cc1	0	0	20	0	0	0
CCOc1ccc(CCNS(=O)(=O)c2ccc3c(c2)oc(=O)n3C)cc1OCC	0	0	15	0	0	0
CCOC(=O)[C@@H]1[C@H]2COc3ccccc3[C@H]2N2C(=O)N(c3ccc(C(F)(F)F)cc3)C(=O)[C@]12C	0	34	0	0	0	0
Cc1nn(C(C)C(=O)NCCCN2CCCCCC2)c(=O)c2c1sc1ccccc12 (stereo not drawn)	0	55	0	0	0	0
Cc1cc(C)c2c(=O)n(CC(=O)Nc3ccc(Br)c(C)c3)sc2n1	0	0	0	0	0	0
COc1ccc(CN2CCN(C(=O)CCC(=O)Nc3nnc(CC(C)C)s3)CC2)cc1F	0	0	0	0	0	0
O=[N+]([O-])c1ccc(N2CCC(O)CC2)nc1	29	0	0	0	0	0
COc1ccc(NC(=O)CN2CCCCCC2)cc1OC	0	0	0	0	0	0
Nc1nc(N)c(Br)c(Nc2ccc(Cl)c(Cl)c2)n1	0	0	0	0	0	0
Cc1cc(C(=O)N2CCC2(C)C(=O)O)nn1C(C)(C)C (stereo not drawn)	27	0	0	0	0	0
C[C@@H](CN1C2=NC[C@H](Cc3ccc(O)cc3)N2C[C@H]1Cc1ccc(O)cc1)NC(=O)CCC1CCCCC1	0	0	0	0	0	0
CC(C)(C)OC(=O)N1CCC(c2cc(=O)n3[nH]cc(C(=O)Nc4ccc(F)c(Cl)c4)c3n2)CC1	0	0	0	0	0	0
CCN1CCN(c2ccc(NC(=O)c3cccc(F)c3)cc2Cl)CC1	0	53.8	0	0	0	0
COc1ccccc1N1CCN(C(=O)C2CCCN(S(=O)(=O)c3ccc4c(c3)oc(=O)n4C)C2)CC1 (stereo not drawn)	0	0	20.6	0	0	0
COc1ccc(NC(=O)C(c2cc3c(cc2[N+](=O)[O-])OCO3)N(C)Cc2ccccc2)cc1 (stereo not drawn)	0	0	22	0	0	0
CC(CCc1ccccc1)NC(=O)c1ccccc1Cl (stereo not drawn)	0	0	0	0	0	0
Cc1c(Cl)c([N+](=O)[O-])nn1CCCC(=O)Nc1c(C)n(C)n(-c2ccccc2)c1=O	0	67	0	0	0	0
Cc1c(NC(=O)Nc2ccccc2)c(=O)n(-c2ccccc2)n1C	0	0	0	0	0	0

Source: PubChem BioAssay
